Screening data as filed in PubChem.
An excerpt weighted towards active compounds, which were near 2.9% of everything screened.
IP6K1 inh: inhibitors of human IP6K1 | Q92551 | IP6K1 kinase, ADP-Glo luminescence, 2 h; stronger effect = lower value | activity change, % (series mostly up to about 58 µM) | 0.81% of 140,000 active | AID 1645851; in the data active = activity change below about -25%; also: % is scaled to controls: 0 for no effect and ±100 for the full control effect
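ADP-Glo luminescence measures ADP made by human IP6K1 during a 2 h RT reaction with ATP/IP6 (mix at 1.3 mM/130 uM); top library doses 57.5 and 19.1 uM final.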
KDM5B inhibitor: inhibitors of human KDM5B histone demethylase. Q9UGL1. KDM5B demethylase, FDH-coupled NADH fluorescence (FDH is formaldehyde dehydrogenase). Potency, µM (top dose mostly 57.7 µM), actives largely listed as inhibitors. 2.6% of 220,000 active. AID 1347165; also: potency is read from the fitted curve at half-maximal effect; 0% is about no effect; nearly all actives have a fitted effect of over 70% in size
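Here, H3K4me3 peptide (12.5 µM in substrate mix) is demethylated by KDM5BΔAP, 200 nM final, after 10 min compound exposure. Formaldehyde product is coupled through FDH (0.25 U/mL in mix) to NADH fluorescence; 30-min ΔRFU feeds dose-response curves.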
HEK293 viab: reduces viability of HEK-293 SNCA reporter cells; Potency, µM (series often up to 57.1 µM), without a hit: at the highest dose activity change, negative = cytotoxicity, hits mostly cytotoxic; 0.12% of 150,000 active; HEK-293-SNCA-luc viability, GF-AFC fluorescence, 24 h;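 also: potency is read from the fitted curve at half-maximal effect; 0% = DMSO-treated cells and -100% = medium-only wells without cells; nearly all actives have a fitted effect of over 30% in size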
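Cytotoxicity counterscreen: after 24 h compound treatment of genome-edited SNCA-luciferase HEK-293 cells, live-cell protease substrate GF-AFC read by fluorescence after 30 min; activity scaled between DMSO (0%) and medium-only (-100%), curves Hill-fitted.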
SNCA expr inhib: SNCA gene expression inhibition; HEK-293 SNCA-luciferase knock-in, luminescence, 24 h; Potency, µM (series often up to 57.2 µM), for inactives: at the highest dose activity change, negative = inhibition, actives largely listed as inhibitors; 0.17% of 140,000 active;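 also: potency is read from the fitted curve at half-maximal effect; plate controls were DMSO cells for no effect and cell-free wells for full effect; nearly all actives have a fitted effect of over 45% in size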
* marks the source's active call; other numbers are inactive results; i = inactive; ? = inconclusive; nt = not tested or not shown; [ ] = dose if it differs, or a comment. Unless noted, calls follow the shape of the dose curve; as a rule, active = well fitted curve in the direction sought with a large enough effect; inconclusive = small, poorly fitted or top-dose-only effect, or another doubt; inactive = no such curve, though single readings can be large; an effect the other way counts as inactive or inconclusive.

SMILES | IP6K1 inh | KDM5B inhibitor | HEK293 viab | SNCA expr inhib
COc1ccc(C(=O)Nc2cccc(C(=O)NC3CC3)c2)cc1S(=O)(=O)NC1CC1 | nt | i | nt | nt
Cc1cc(C)cc(C(=O)NCCn2ccn3nc(-c4ccc(C)cc4C)cc3c2=O)c1 | -1.3 | 22.4µM* | -0.6% | 101.6%
O=C(CSc1cccs1)NCC1CC1 | nt | i | nt | nt
O=C(NCc1cnccn1)c1nc(-c2ccccc2)cc2[nH]ccc12 | -7.7 | i | -4.0%[87.6 µM] | -28.8%[87.6 µM]
O=C(Cn1nc2c(cc1=O)CCCCC2)N1CC=C(c2c[nH]c3ccccc23)CC1 | -1.4 | 17.8µM* | -20.1% | 41.1%
COC[C@@H]1CN(c2ncccn2)C[C@H]1C(=O)NCc1ccccc1OC | 3.5 | 17.8µM* | -2.0% | -13.9%
CC1CC(NC(=O)C2CC=CCC2C(=O)O)CC(C)(C)C1 (centres undefined) | nt | i | nt | nt
CN(C)C(=O)N1Cc2ccccc2OC2(CCN(C(=O)c3ccnc(N)c3)CC2)C1 | -3.8 | 89.1µM* | 1.2% | 7.0%
O=C(c1cc2n(n1)CC(c1ccc3c(c1)OCO3)OC2)N1CCCC1 (centres undefined) | -15.4 | 28.2µM* | ? | 158.0%
NC(=O)C1CCN(Cc2nnc3cc(-c4nc(-c5ccccc5)no4)ccn23)CC1 | 10.3 | 6.31µM* | 12.9% | 95.6%
O=C(CCn1nc(-c2ccccc2)c2ccccc2c1=O)Nc1cccc2ccccc12 | nt | i | nt | nt
N#Cc1cccc(N2CCC(Oc3ccc(Cl)cc3)(C(=O)O)CC2)n1 | 3.3 | ? | 4.0% | 13.9%
CCCn1cc2c3c(cccc31)CN(C(=O)Cc1ccc(OC)cc1)CC2 | 9.7 | ? | -13.4% | -28.1%
O=c1cc(-c2ccncc2)oc2c(-c3ccc(CO)cc3)nccc12 | -8.0 | 35.5µM* | 2.7%[87.6 µM] | -22.7%[87.6 µM]
Cn1ncc2c(C(=O)NCCc3ccc(Cl)cc3)cc(-c3ccc(Cl)cc3Cl)nc21 | -16.1 | 70.8µM* | -14.4% | ?
COCc1ccc2c(c1)c(OC(C)(C)C(=O)NCC1CC1)nn2Cc1ccccc1 | 10.3 | 31.6µM* | -8.3%[87.6 µM] | -26.9%[87.6 µM]
CN1C(=O)C2(CCN(C(=O)c3cn[nH]c3-n3cnnn3)CC2)c2ccccc21 | 4.4 | i | -11.6% | 16.1%
CCOc1ccc(NC(=O)C2CC(=O)N(c3n[nH]c4cccc(F)c34)C2)cc1 (centres undefined) | -1.8 | 22.4µM* | 0.6% | 9.7%
Cc1ccc(C(=O)N2CCN(c3cc(-c4ccccc4)[nH]n3)CC2)c(C)c1 | -14.3 | i | -6.2% | -19.6%
O=C(O)Cn1ccc2cc(OCC3CCN(C(=O)Cc4ccccc4)CC3)cnc21 | -3.9 | 39.8µM* | 2.6%[87.6 µM] | -12.3%[87.6 µM]
CN(C)C(=O)c1cccc2c1CCN2C(=O)C1CC1 | -6.5 | i | 16.7% | 50.3%
O=C(C1CCCN1c1nc2ncccc2o1)N1CCN(c2ncccn2)CC1 (centres undefined) | 2.0 | 14.1µM* | ? | -5.1%
CC(C)c1ccc(-c2nc(-c3cccnn3)no2)c(=O)[nH]1 | 16.4 | 22.4µM* | 2.1% | 11.7%
CCn1c(COc2ccc(Cl)cc2)n[nH]c1=S | nt | i | nt | nt
COC(=O)[C@@H]1Cc2c([nH]c3ccccc23)[C@H]2C[C@@H](NCCCn3ccnc3)C[C@@H](c3ccccc3F)N21 | 10.0 | 25.1µM* | -21.4% | -13.3%
SMILES | IP6K1 inh | KDM5B inhibitor | HEK293 viab | SNCA expr inhib
Cc1cnc(C2CC2)n1C1CCCN(C(=O)C(C)C)C1 (centres undefined) | -3.2 | i | -5.8% | -11.9%
CN(Cc1ccccc1)C(=O)C1(C)COCc2cnc(Nc3ccccc3)nc21 (centres undefined) | -2.6 | i | -26.1%[87.6 µM] | -18.0%[87.6 µM]
CCCCOc1ccc(S(=O)(=O)n2nc(C)c(S(=O)(=O)N3CCCCCC3)c2C)cc1 | -5.9 | ? | 14.6% | -3.4%
Cc1noc2c(-c3ccc(CO)cc3)cc(-c3cccs3)nc12 | 45.4 | ? | 16.0%[87.6 µM] | -12.8%[87.6 µM]
Cc1ccc2nc(-c3cccc(OC(C)C)c3)cc(C(=O)O)c2c1 | nt | i | nt | nt
Cc1noc(-c2cn(C3CCN(C(=O)c4cccc5[nH]ccc45)CC3)nn2)n1 | 17.4 | ? | -0.8% | 3.8%
CN1CC2(CCCN(CC3CC3)C2)c2cc(C(=O)NCCOc3ccccc3)ccc21 (centres undefined) | -2.8 | 35.5µM* | 4.2%[87.6 µM] | -29.3%[87.6 µM]
COCCn1c2c(c(=O)n1-c1ccccc1)CCN(Cc1ccncc1Cl)C2 | 21.5 | 35.5µM* | -5.7%[87.6 µM] | -26.5%[87.6 µM]
Cc1c(CN2CCCC23CCN(c2ccc(C(F)(F)F)cn2)CC3)cc(C#N)n1C | 8.3 | ? | -5.3% | 30.6%
COc1cccc(CC(=O)NC(C)C(=O)N2CCN(c3ccccn3)CC2)c1 (centres undefined) | 29.9 | 25.1µM* | 7.1% | 1.8%
c1ccc(CCCN2CC[C@H](c3nnc(-c4ccccc4)o3)C2)cc1 | 24.6 | 31.6µM* | -14.0%[87.6 µM] | -14.1%[87.6 µM]
CNC(=O)C1CCN(C(=O)c2ccc(-c3ccccc3OC)cc2)CC1 | 3.1 | nt | 2.7%[12.5 µM] | 25.8%
O=C(NCc1cccc(C(F)(F)F)c1)c1ccc2oc(-c3ccccn3)nc2c1 | -4.9 | nt | 1.1% | 7.5%
CCc1ccc(Nc2ncncc2-c2nc(-c3ccccc3)no2)cc1 | -6.1 | i | 1.6% | ?
O=C(NC1CC(c2nnc(CO)n2C2CC2)C1)c1ccc(F)cc1Cl (centres undefined) | 14.0 | i | 3.8% | -3.7%
O=C(Nc1ccccc1)[C@@H]1C[C@H](c2ccc(F)cc2)N([S+](=O)([O-])C2CC2)C1 | 3.9 | i | 4.2%[87.6 µM] | -4.9%[87.6 µM]
COc1ccc(-c2nc(-c3nnn4c3COC(c3ccc(C)cc3)C4)no2)c(OC)c1 (centres undefined) | 1.9 | 20µM* | -2.1% | 14.1%
COCCn1cnc2ccc(OCC3CC3)nc2c1=O | 7.2 | i | 5.8%[87.6 µM] | ?
O=C(NCc1nc(-c2cccc(F)c2)c(-c2ccccn2)[nH]1)N1CCCC1 | 10.6 | 22.4µM* | -1.5% | 3.2%
O=C(Cc1c[nH]c2ncc(-c3ccccc3)cc12)NCc1ccncc1 | -15.0 | 28.2µM* | 1.7%[87.6 µM] | 7.2%[87.6 µM]
Cc1ccc(CNC(=O)c2ccc3c(c2)CN(Cc2cnn(C)c2C)CCO3)cc1 | 0.9 | i | -4.5% | -22.1%
CCCCn1nnc(NC(=O)COc2ccc(CC)cc2)n1 | nt | i | nt | nt
OC[C@@H]1O[C@H](CNCc2cccc(Cl)c2)[C@H](N2CCN(c3ccc(F)cc3)CC2)[C@@H]1O | 4.8 | ? | -9.7% | -18.1%
O=C(CN1CC2CC(C1)[C@H]1CCCC(=O)N1C2)N1CCC(N2CCCCC2)CC1 (some centres undefined) | 24.5 | i | -0.3% | -3.2%
O=C(NCCCc1ccccn1)c1ccc2nc(-c3ccc(F)cc3)cn2c1 | 2.1 | 28.2µM* | -9.1% | 102.6%
O=C1NCCCCCN(Cc2ccc(F)cc2F)[C@H]2CCC[C@@H]12 | 7.4 | ? | 3.6% | -14.9%
CN(Cc1ccccc1)C(=O)CCc1ccnc(N2CCOCC2)c1 | 1.3 | 25.1µM* | 4.5% | 32.5%
O=C(NCc1ccc(Cl)nc1)c1ccc2ccnn2c1 | 5.1 | 35.5µM* | 2.3%[87.6 µM] | -17.9%[87.6 µM]
O=C(NCc1nnc2ccc(-c3ccccc3)nn12)c1ccccc1Cl | 8.2 | 28.2µM* | -17.7% | 4.8%
